# Experimental data as given in PubChem BioAssay (NCI).
# Compounds without any hit were thinned out: in the full panel of roughly 83,000, 20% have a hit.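 Each cell line was grown in a 96-well plate and treated with one concentration of compound for 48 hours. Values below 10 were considered active.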 Values without a mark were called inactive. Activity calls are given as the source filed them.
# What was measured:
# Assay in all cases: NCI-60 one-dose screen, 48 h (100 = growth as untreated, 0 = no growth, -100 = all killed)
# Conditions in all cases: 10 µM unless noted
# NCI-H23 lung = test system: NCI-H23 lung
# NCI-H226 lung = test system: NCI-H226 lung
# NCI-H322M lung = test system: NCI-H322M lung
# HOP-62 NSCLC = test system: HOP-62 NSCLC
# NCI-H460 lung = test system: NCI-H460 lung
# NCI-H522 lung = test system: NCI-H522 lung
# A549/ATCC NSCLC = test system: A549/ATCC NSCLC
# 786-0 renal = test system: 786-0 renal
# COLO 205 colon = test system: COLO 205 colon
# DU-145 prostate = test system: DU-145 prostate
# K-562 leukemia = test system: K-562 leukemia
# MALME-3M melanoma = test system: MALME-3M melanoma
# MDA-MB-231 breast = test system: MDA-MB-231 breast
# RXF 393 renal = test system: RXF 393 renal
# SF-268 CNS = test system: SF-268 CNS
# SF-295 CNS = test system: SF-295 CNS
# SF-539 CNS = test system: SF-539 CNS
# UACC-257 melanoma = test system: UACC-257 melanoma
# M14 melanoma = test system: M14 melanoma
Structure (SMILES),growth (NCI-H23 lung),growth (NCI-H226 lung),growth (NCI-H322M lung),growth (HOP-62 NSCLC),growth (NCI-H460 lung),growth (NCI-H522 lung),growth (A549/ATCC NSCLC),growth (786-0 renal),growth (COLO 205 colon),growth (DU-145 prostate),growth (K-562 leukemia),growth (MALME-3M melanoma),growth (MDA-MB-231 breast),growth (RXF 393 renal),growth (SF-268 CNS),growth (SF-295 CNS),growth (SF-539 CNS),growth (UACC-257 melanoma),growth (M14 melanoma)
CC1OC(n2c3ccccc3c3c4c(c5c6ccccc6[nH]c5c32)C(=O)N(CCN2CCOCC2)C4=O)CC(O)C1O (configuration not stated),16.3%,17%,59.1%,-5.89% (active),3.35% (active),10.6%,12.2%,6.66% (active),20%,18.1%,18.4%,49.1%,74.5%,33.4%,29.8%,6.46% (active),8.58% (active),31.8%,6.29% (active)
O=C(NCCN1CCCC1)n1cc(-c2ccncc2)c(-c2cc(O)cc(Cl)c2)n1,102%,93.9%,115%,92.3%,99.2%,98.6%,101%,79.2%,76.4%,104%,82%,9.44% (active),80.8%,75.5%,92.6%,125%,77.9%,43.4%,25.4%
CCCCCCCC/C=C\CCCCCCCC(=O)OCCCCCC,98.4%,94.7%,111%,121%,111%,104%,90.6%,105%,124%,103%,100%,120%,136%,104%,108%,95.6%,109%,95.7%,112%
COc1ccc(-c2nc3ccccc3n3cccc23)cc1,86.1%,94.7%,96.6%,116%,112%,101%,102%,100%,120%,119%,96.3%,127%,97.9%,135%,109%,114%,101%,109%,100%
CNC(=O)OC1C(O[C@H]2C[C@H]3[C@@H]4CC=C5C[C@@H](O)CC[C@]5(C)[C@H]4CC[C@]3(C)[C@H]2[C@H](C)C(=O)CCC(C)C)OCC(O)C1OC1OCC(O)C(O)C1OC(=O)c1ccc(OC)cc1 (some centres not stated),39.3%,3.4% (active),57.6%,0.544% (active),1.55% (active),-35.8% (active),11.5%,-14.3% (active),-42.8% (active),42%,-20.5% (active),4.11% (active),32.5%,-64.4% (active),0.344% (active),-63.3% (active),-53.5% (active),-54.9% (active),-65.5% (active)
COc1ccc2c(c1)N(Cc1ccc(Cl)cc1)CCC2N1CCCC1=O (configuration not stated),52.7%,46.5%,39.9%,52.4%,39.1%,32%,44.4%,48.6%,67.3%,43.9%,47.4%,39.8%,61.8%,39.4%,59.2%,28.3%,48.5%,63.6%,60.9%
CCN(CC)CCNC(=O)n1cc(-c2ccncc2)c(-c2ccc(Cl)c(OC)c2)n1,98%,61.5%,118%,66.8%,104%,81.9%,77.5%,72%,70.1%,97.8%,85.9%,114%,79.5%,85.3%,67.9%,97.7%,75%,93.1%,78.6%
CCOC(=O)C1C(=O)C=C(c2ccccc2)CC1c1sc(N(C)Cc2ccccc2)nc1Cl (configuration not stated),89.1%,85.8%,91.2%,85.6%,93.3%,73.5%,83.8%,93.2%,100%,107%,73%,120%,82.9%,91.7%,89.6%,94.4%,105%,90.3%,94.7%
